Measurements published in PubChem BioAssay AID720540 (National Center for Advancing Translational Sciences (NCATS), 2013).
Out of some 1,300 compounds screened, about 460 (35%) were called active. Roughly 39% stayed inconclusive and do not appear here. Calls follow the shape of the dose curve; as a rule, active = well fitted inhibition curve with a large enough effect; inconclusive = small, poorly fitted or top-dose-only effect; inactive = flat fitted curve, though single readings scatter. The list shows a part of the results.

Target: Protein phosphatase EYA2 (Homo sapiens) (UniProt O00167)
Assay: qHTS for Inhibitors of the Phosphatase Activity of Eya2: Confirmatory Assay for Cherry-picked Compounds; also: nearly all actives have a fitted effect of over 65% in size
Conditions: purified EYA2 phosphatase activity, qHTS confirmation; series mostly up to 46.1 µM
From the text: The Eya protein family is an essential co-activator of the Six1 transcription factor. Six1 is a developmental gene that is abnormally re-expressed in a large percentage of breast cancers. This over-expression plays a causal role in the initiation and metastatic development of breast cancers. The Eya family of protein is also found to contain a unique HAD phosphatase domain with protein tyrosine phosphatase activity which can potentially play a role in Six1-mediated breast tumorigenesis. Recently, Eya2 is found to dephosphorylate the histone variant H2AX and direct cells towards DNA repair instead of apoptosis in the event of DNA damage.
A 1536 well format, fluorescence based qHTS assay was developed and used to target the phosphatase activity of Eya2 (AID 488837). Inhibitors found against Eya2 could serve as potential therapeutic tools to inhibit Six1-mediated breast tumorigenesis and to increase the efficiency of radiation and certain chemo therapy. This assay assessed the activity of the primary screen cherry-picked compounds against Eya2. Inhibition is the desired outcome for this assay.
NIH Chemical Genomics Center [NCGC]
NIH Molecular Libraries Probe Centers Network [MLPCN]
Assay Submitter (PI): Rui Zhao, University of Colorado Denver
Eya2 enzyme and 3-O-methyl-fluorescein phosphate (OMFP) substrate working solutions were reconstituted in the buffer reagent consist of 50 mM HEPES pH 7.5, 50 mM NaCl, […], 0.05% BSA and 1 mM DTT. One and a half microliter of 0.2 uM Eya2 working solution was dispensed in a 1536 well Greiner plate (black, medium bind). Twenty-three nanoliter of test compounds and control compound EGTA was transferred to the assay plate using the Kalypsys robotic system equipped with a 1536 pin head. The plate was incubated at room temperature for 10 minutes. One and a half microliter of the 50 uM the OMFP substrate was then dispensed to the assay plate and incubated at room temperature for additional 10 min. The fluorescence signal was read using the PerkinElmer ViewLux plate reader using a 485 nm excitation and 525 nm emission filters. The data was normalized to the positive control for maximum inhibition and DMSO treated wells as negative control.

Protein phosphatase EYA2 (Homo sapiens), sequence (O00167 whole entry, looked up): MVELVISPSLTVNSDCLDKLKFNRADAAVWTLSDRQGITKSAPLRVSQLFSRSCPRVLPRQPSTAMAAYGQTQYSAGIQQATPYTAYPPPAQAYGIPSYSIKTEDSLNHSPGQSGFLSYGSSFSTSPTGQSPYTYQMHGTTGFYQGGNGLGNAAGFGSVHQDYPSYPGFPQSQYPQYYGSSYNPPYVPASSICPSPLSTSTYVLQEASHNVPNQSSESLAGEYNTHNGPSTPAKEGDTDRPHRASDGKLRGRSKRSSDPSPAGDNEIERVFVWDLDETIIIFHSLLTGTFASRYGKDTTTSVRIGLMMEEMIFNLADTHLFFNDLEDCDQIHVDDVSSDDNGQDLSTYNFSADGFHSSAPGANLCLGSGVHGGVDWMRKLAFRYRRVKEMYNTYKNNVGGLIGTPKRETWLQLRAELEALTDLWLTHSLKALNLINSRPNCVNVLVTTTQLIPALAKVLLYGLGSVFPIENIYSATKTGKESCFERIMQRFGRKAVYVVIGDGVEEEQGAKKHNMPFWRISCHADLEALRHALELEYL

Potency, active:
CCC(=O)NC(c1ccc(OC)c(OC)c1)c1cc(Cl)c2cccnc2c1O (stereo not drawn) 1.69 µM
Cc1cccc(N2CC(C(=O)OCC(=O)c3ccc(OC(=O)c4cccs4)cc3)CC2=O)c1C (stereo not drawn) 9.53 µM
CCn1ccnc1CNCc1cn(-c2cc(C)ccc2C)nc1-c1ccccc1 15.1 µM
O=C(Nc1nncs1)c1cc(-c2ccco2)nc2ccccc12 19 µM
CCOC(=O)Cc1nnc(NC(=O)C(CC)Sc2nnc3c4ccccc4n(C)c3n2)s1 (stereo not drawn) 16.9 µM
O=C(CSc1ccc2nnc(-c3ccccn3)n2n1)Nc1ccccc1 16.9 µM
Cn1c(=O)n(Cc2ccc(F)cc2)c(=O)c2c1nc1n2CCN1Cc1ccco1 16.9 µM
O=C(O)c1ccc(-c2ccc(/C=c3/sc4nc5ccccc5n4c3=O)o2)cc1Cl 5.36 µM
O=C(OCC(=O)c1ccc(Cl)cc1Cl)c1ccccn1 19 µM
CC(C)Nc1nnc(SCC(=O)Nc2ccc3c(c2)C(=O)c2ccccc2C3=O)s1 6.75 µM
O=C(CSc1nc2ccccc2n1CCc1ccccc1)c1ccc(O)c(O)c1 13.5 µM
O=C(Oc1ccc(C(=S)N2CCCCC2)cc1)c1ccccc1F 13.5 µM
O=C(Cc1ccc(F)cc1)Oc1ccc(C(=S)N2CCCC2)cc1 15.1 µM
O=c1nc2c(O)cccn2c2c1c(=O)[nH]c1ccccc12 4.26 µM
Nc1ccccc1C(=O)NNc1c2ccccc2nc2ccccc12 8.49 µM
CCN(CC)c1ccc(NC(=O)COC(=O)CSc2ccc(Br)cc2C)cc1 12 µM
O=S(=O)(Nc1cccc2cccnc12)c1ccccc1Br 16.9 µM
O=C(O)c1ccc(Nc2nc(-c3ccccc3)nc3ccccc23)cc1 8.49 µM
COc1ccccc1C(CCNCc1ccc(N(C)C)cc1)c1ccc(OC(C)C)cc1 (stereo not drawn) 6.01 µM
C1=Cc2ccccc2/C1=C\c1cc[cH-]c1.[Fe+2].c1cc[cH-]c1 10.7 µM
N[C@@H](Cc1cnc[nH]1)C(=O)Nc1ccc2ccccc2c1 21.3 µM
CCOc1cc(/C=C2/NC(=O)NC2=O)cc(Br)c1OCc1ccc(C(=O)O)cc1 21.3 µM
Cc1ccc(S(=O)(=O)N2c3ccccc3-c3c(ssc3=S)C2(C)C)cc1 15.1 µM
CNc1ccc(/C=C2\C=Cc3ccccc32)cc1OC 7.57 µM
O=c1c(O)cccc2cc(O)c(O)c(O)c12 8.49 µM
Cc1[nH]n(-c2cccc3ccccc23)c(=O)c1C=Nc1ccc2[nH]c(=O)[nH]c2c1 7.57 µM
S=C(NCCCc1cnc[nH]1)NCCCN(Cc1ccc(Cl)cc1)c1ccc(-c2ccccc2)cn1 16.9 µM
Nc1ccc2nc3c(=O)[nH]c(=S)[nH]c3nc2c1 6.01 µM
O=S(=O)(Nc1nccs1)c1ccc(NCc2cc(Br)cc(Br)c2O)cc1 1.07 µM
CN(C)c1ccc(NC(=O)CC(NCc2ccccn2)C(=O)O)cc1 (stereo not drawn) 0.849 µM
O=C(CSc1nnc2c3ccccc3c3ccccc3c2n1)Nc1ccccc1F 7.57 µM
O=C1C(N2CCOCC2)=Cc2cccc3cccc1c23 19 µM
O=C(CSc1ccc2nnc(-c3ccccn3)n2n1)Nc1ccccc1F 12 µM
O=C(CSc1ccc(-c2ccccn2)nn1)Nc1cccc(F)c1 3.79 µM
CC1=C/C(=C\c2ccc(N(C)C)cc2)c2ccccc21 7.57 µM
Cc1ccc(C(=O)Oc2ccc3ccc(=O)oc3c2)cc1 1.9 µM
COc1ccc(C(NC(C)=O)c2cc(Cl)c3cccnc3c2O)cc1OC (stereo not drawn) 1.69 µM
COc1ccc(NC(=O)COc2cccc3c2CCN(C)C3=O)c(OC)c1 12 µM
O=C(/C=C/c1ccccc1)Oc1cccc2cccnc12 6.75 µM
O=C(Oc1ccc(C(=S)N2CCOCC2)cc1)c1ccccc1 16.9 µM

Potency, inactive:
CCOc1ccc(Br)cc1S(=O)(=O)NC1CC(C)(C)NC(C)(C)C1
CCCC(=O)NC(=S)Nc1sc2c(c1C(N)=O)CCC2
O=C(CSc1nnc2c(Cl)cc(Cl)cn12)NC1CCS(=O)(=O)C1 (stereo not drawn)
O=C(SCc1c(O)c2ccccc2oc1=O)c1ccccc1
NC(=O)C1CCN(c2oc(-c3cccs3)nc2S(=O)(=O)c2ccc(Br)cc2)CC1
COc1ccc2nc(NC(=S)NC(=O)c3ccco3)sc2c1
COc1ccccc1NC(=O)NCCN1CCN(C(=O)Nc2ccccc2OC)CC1
OC(COc1ccc2cc(Br)ccc2c1)Cn1ccnc1 (stereo not drawn)
Cc1cnc(C(=O)Nc2ccccc2-c2ccc(C)o2)cn1
Cc1ccc(-n2nnnc2C(=Cc2ccc(N(C)C)cc2)c2nnnn2-c2ccc(C)cc2)cc1
O=C(CNC(=O)c1[nH]cnc1C(=O)N[C@@H](Cc1ccccc1)C(=O)OCc1ccccc1)OCc1ccccc1
O=C(Cc1cccs1)Nc1ccc2c(c1)C(=O)OC2
O=C(CC(=O)c1c(F)cccc1Cl)c1ccccc1O
Cn1c(-c2cc(Cl)ccc2O)nc2c1c(=O)[nH]c(=O)n2Cc1ccccc1
O=C(CNC(=O)c1cccs1)OCC(=O)c1ccc(Cl)cc1
Cc1ccc(N=Cc2cccc(O)c2O)c(C)c1
N/C(=N\OC(=O)c1ccc2ccccc2c1)c1ccncc1
COc1ccc(-c2cn(Cc3ccc4c(c3)C(=O)c3ccccc3C4=O)nn2)cc1
CN1C(=O)NC(c2ccccc2)(C(F)(F)F)S/C1=C(/C#N)c1nnc(N2CCOCC2)n1-c1ccccc1 (stereo not drawn)
COc1cc(C(C(=O)NC2CCCCC2)N(C(=O)Cc2c[nH]c3ccccc23)c2ccc(C)cc2)cc(OC)c1OC (stereo not drawn)
CCOc1ccc(S(=O)(=O)NCc2ccc(C)cc2)c2cccnc12
CC(=O)Nc1ccc2nc(C3CC3)n(Cc3ccc(Cl)cc3)c(=O)c2c1
CC1=C(C(=O)N2CCOCC2)CC(CC(=O)NC(c2ccccc2)c2ccccc2)C(=O)N1Cc1ccc(C(C)(C)C)cc1 (stereo not drawn)
